Data published in PubChem BioAssay AID540350 (National Center for Advancing Translational Sciences (NCATS), 2011).
The list shows a part of the results. Records with an inconclusive call do not appear. The source made the active and inactive calls. The call rests on the fitted dose curve; in most records, active means well fitted inhibition curve with a large enough effect; inconclusive means small, poorly fitted or top-dose-only effect; inactive means no such curve, though single readings can be large or run the other way.

Target: 4'-phosphopantetheinyl transferase Sfp (Bacillus subtilis (strain 168)) (UniProt P39135)
Assay: qHTS Assay for Inhibitos of Bacillus subtilis Sfp phosphopantetheinyl transferase (PPTase): Chemistry Optimization Followup
Conditions: purified Sfp PPTase enzyme activity
From the text: The covalent attachment of a phosphopantetheinyl (4'-PP) arm to a variety of synthases and other proteins is a key posttranslational protein modification. The 4'-PP is installed on the proteins post-translationally from coenzyme A (CoA) on a conserved serine residue by action of phosphopantetheinyl transferase (PPTase) enzymes. Phosphopantetheinylation is essential for synthase activity, and removal of the PPTase gene precludes natural product synthesis in microorganisms, or in the case of fatty acid biosynthesis, renders the organism unviable. PPTase enzymes belong to a distinct structural superfamily. Within bacteria, these enzymes are grouped into two classes based upon primary structure, the AcpS-Type and Sfp-Type PPTases.
Sfp-type PPTases, corresponding to an activator of surfactin production in Bacillus subtilis, are responsible for modifying type I polyketide and nonribosomal peptide synthases of prokaryotes. Sfp-type PPTases are responsible for the activation of a variety of pathogen-associated virulence factors. Among these compounds are toxins such as mycolactone from Mycobacterium ulcerans, siderophores such as vibriobactin from Vibrio cholerae or mycobactin from Mycobacterium tuberculosis, as well as the mycolic acids which form the waxy cell wall of Mycobacteria. The biosyntheses of these natural products are considered attractive targets for drug design.
In search of small molecule Sfp-PPTase inhibitors, a fluorescence quenching assay was developed for detection of Bacillus subtilis Sfp-PPTase enzymatic activity in a miniaturized high-throughput format. The consensus ybbr acceptor peptide […] was N-terminally labeled with Black Hole Quencher-2 (BHQ-2) and used in combination with rhodamine-labeled coenzyme A as a co-substrate.
Inhibition of Sfp-PPTase was detected by recording the fluorescence intensity change over a 30-minute reaction period at a 525 nm excitation and 598 nm emission. Reagents were supplied by Michael Burkart and Timothy Foley, University of California at San Diego.
NIH Chemical Genomics Center [NCGC]
NIH Molecular Libraries Probe Centers Network [MLPCN]
Assay Submitter (PI): Michael Burkart, University of California, San Diego
3 uL of Sfp-PPTase enzyme (final concentration 15 nM) and 1 uL of substrate mixture (final concentration for rhodamine-CoA and BHQ-2-YbbR 5 uM and 12.5 uM, respectively) dispensed in columns 1, 2, 5 - 48. Columns 1 and 2 used to generate neutral control (uninhibited reaction)
Three uL of reagents, consisting of buffer (in columns 3 and 4 as negative control) and Sfp-PPTase (in columns 1, 2, 5 - 48) were dispensed into 1,536-well Greiner black solid bottom plate. Compounds (23 nL) were transferred via Kalypsys pintool equipped with 1,536-pin array. The plate was incubated for 15 min at room temperature, followed by the addition of 1 uL substrate to start the reaction. The plate was then centrifuged at 1000 rpm for 15 seconds, and the fluorescence intensity recorded on a ViewLux High-throughput CCD imager (Perkin-Elmer) using standard BODIPY optics (525 nm excitation and 598 nm emission). The plate was then incubated for 30 minutes, and a second read on the ViewLux was performed. The fluorescence intensity difference over the 30-minute period was used to calculate the respective reaction rate for each well.

Potency, active:
Cc1cc(C)nc(NC(=S)N2CCN(c3ccc(Cl)cc3F)CC2)c1 1.87 µM
Cc1ccc(N2CCN(C(=S)Nc3cc(C)ccn3)CC2)cc1 6.63 µM
Cc1cc(C)nc(NC(=S)N2CCN(c3cccc(C#N)c3)CC2)c1 5.91 µM
COc1ccnc(NC(=S)N2CCN(c3ncc(C(F)(F)F)cc3Cl)CC2)c1 2.64 µM
Cc1cc(C)nc(NC(=S)N2CCN(c3ccc4nonc4c3)CC2)c1 7.44 µM
Cc1cc(C)nc(NC(=S)N2CCN(c3cccc(C(F)(F)F)c3)CC2)c1 1.67 µM
Cc1cc(C)nc(NC(=S)N2CCN(c3ccc(Cl)cc3C(F)(F)F)CC2)c1 2.96 µM
